This note sets out measurements from PubChem BioAssay (NCI).

Some test systems named below: EKVX NSCLC; SN12C renal; UO-31 renal; TK-10 renal; ACHN renal; A498 renal; CCRF-CEM leukemia; MOLT-4 leukemia; SR leukemia; CAKI-1 renal.
What all share (assay): NCI-60 one-dose screen, 48 h (100 = growth as untreated, 0 = no growth, -100 = all killed)
Common to all, as to conditions: 10 µM

Molecules are shown by their SMILES. Compounds without any hit were thinned out: in the full panel of roughly 83,000, 20% have a hit.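 In brief: 96-well plates, 48 h treatment, single concentration, percent growth endpoint.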 Values without a mark were called inactive. Activity calls are given as the source filed them. How the source made its calls: active means growth percent below 10; inactive means the rest.

For the molecule `Nc1nc(N)c2c(ccc3nccc32)[nH]1`, the growth in the test on EKVX NSCLC is 51.6%; with SN12C renal it was 94%; in the test with UO-31 renal, 39.3%; with TK-10 renal it was 92.1%; with ACHN renal it was 42.7%; in the test with A498 renal, 79.4%. The growth with CCRF-CEM leukemia is 27.9%; with MOLT-4 leukemia it was 33.9%; in the test with SR leukemia, 28.5%.

As to `O=C(Nc1nc2ccccc2s1)Nc1ccc([N+](=O)[O-])cc1Cl`, the growth with EKVX NSCLC was 90.4%; in the test with SN12C renal, 78.8%; in the test with UO-31 renal, 26.8%; with TK-10 renal, 57%; with ACHN renal, 88%; in the test with A498 renal, 106%. Moreover, the results for the growth in the test on CCRF-CEM leukemia, in the test with MOLT-4 leukemia and with SR leukemia were 57.7%, 91.1% and 48.3%, respectively.

For `CC(C)=CCc1cc(O)cc2c1OC(C=C(C)C)C1=C2C(=O)C2=C(C1=O)S(=O)(=O)CCN2` (centres undefined), the growth with EKVX NSCLC is 50.2%; in the test with SN12C renal, -44.1% (active); in the test with UO-31 renal it was 54%; in the test with TK-10 renal, 122%; in the test with ACHN renal it was 73.1%; in the test on A498 renal, 103%. Besides, the growth in the test with CCRF-CEM leukemia is -11.9% (active); in the test on MOLT-4 leukemia, -43.2% (active); in the test with SR leukemia it was 3.79% (active).

As to `Nc1ncnc2[nH]c(=O)[nH]c12`, the growth with EKVX NSCLC is 83.2%; in the test on SN12C renal, 90.9%; in the test with UO-31 renal, 105%; in the test with TK-10 renal, 99.3%; in the test on CAKI-1 renal, 6.82% (active); with A498 renal, 128%. The growth was 125% in the test on CCRF-CEM leukemia, 138% in the test on MOLT-4 leukemia and 26.1% in the test on SR leukemia.

Consider `CN(C)CCN=c1nc2c(c(N)n1-c1ccccc1)c(=S)n(-c1ccccc1)c(=S)n2-c1ccccc1`, for which the growth with EKVX NSCLC is 39.8%; in the test with SN12C renal it was 52.3%; with UO-31 renal, 3.1% (active); in the test with TK-10 renal it was 47.7%; in the test with ACHN renal it was 28.3%; in the test on A498 renal it was 40.3%. Moreover, the growth with CCRF-CEM leukemia is -8.26% (active); in the test with SR leukemia, 34.7%.

Take `Cc1ccc(C(=O)Nc2cccc(F)c2)cc1NC(=O)C1(c2ncnc3[nH]ccc23)CC1`: the growth in the test with EKVX NSCLC was 91.8%; in the test on SN12C renal, 91.2%; in the test with UO-31 renal, 51.6%; in the test on TK-10 renal, 132%; in the test with ACHN renal it was 98.8%; with A498 renal, 105%. The growth in the test on CCRF-CEM leukemia was 87.9%; in the test on MOLT-4 leukemia it was 72.7%; in the test with SR leukemia, 87.9%.

Take `Cc1cccc(NC2=C(C#N)C(=O)NC3(CCCC3)S2)c1`: the growth is 106% in the test on EKVX NSCLC; 97.3% in the test with SN12C renal; 93.8% in the test with UO-31 renal; 107% with TK-10 renal; 98.2% with ACHN renal; 96.9% in the test with A498 renal. The growth is 90.2% in the test on CCRF-CEM leukemia, 98.4% in the test with MOLT-4 leukemia and 94.9% in the test with SR leukemia.

As for `CCCCOc1ccc(NC(=O)Nc2nnc(C)s2)cc1`, the growth in the test on EKVX NSCLC was 99.6%; in the test with SN12C renal, 93.3%; in the test on UO-31 renal it was 87%; in the test with TK-10 renal, 118%; in the test on ACHN renal, 94.5%; in the test with A498 renal, 108%. For the same molecule, the growth in the test with CCRF-CEM leukemia was 72.9%; with MOLT-4 leukemia, 90.4%; with SR leukemia, 101%.

Consider `N#CC1=C(Nc2ccccc2Cl)SC(c2ccccc2O)NC1=O` (centres undefined), for which the growth was 108% in the test with EKVX NSCLC; 102% with SN12C renal; 84.5% with UO-31 renal; 134% in the test with TK-10 renal; 97.7% in the test with ACHN renal; 95.2% with A498 renal. For the same molecule, the growth in the test on MOLT-4 leukemia is 104%; with SR leukemia it was 123%.

With `COC(=O)[C@@H]1[C@H](O)[C@H](C)[C@H](O)[C@@](C)(O)/C=C\C=C(C)C(=O)Nc2c(C)c(OC(C)=O)c3c(c2O)C(=O)C(C)=C2OCOC(=C23)C(C)=C[C@@](C)(O)[C@H](O)[C@@H](C)[C@H]1OC(C)=O`, the growth with EKVX NSCLC was 108%; with SN12C renal it was 108%; with UO-31 renal, 88.7%; in the test on TK-10 renal, 126%; in the test on CAKI-1 renal, 100%; with A498 renal, 120%. Moreover, the growth in the test with CCRF-CEM leukemia is 111%; with MOLT-4 leukemia it was 95.6%; with SR leukemia, 92.1%.

`CC(=O)[C@H]1CC[C@H]2[C@@H]3CCC4=CC(=O)C=C[C@]4(C)[C@H]3CC[C@]12C`: the growth is 60.1% in the test on EKVX NSCLC; 95.9% with SN12C renal; 88.5% in the test with UO-31 renal; 106% with TK-10 renal; 87.8% in the test on CAKI-1 renal; 60.4% in the test with A498 renal. The growth in the test with CCRF-CEM leukemia was 87.2%; with MOLT-4 leukemia it was 87.1%; in the test on SR leukemia, 84.4%.

In the case of `O=C1N=NC2=C1c1c3ccccc3c(O)n1CC2`, the growth in the test with EKVX NSCLC was 96.1%; with SN12C renal, 105%; with UO-31 renal, 90%; in the test on TK-10 renal, 104%; in the test with ACHN renal, 99.9%; in the test on A498 renal it was 94.9%. Moreover, the figures for the growth in the test with CCRF-CEM leukemia, in the test on MOLT-4 leukemia and in the test with SR leukemia were 97.1%, 104% and 103%, respectively.

As to `CCOC(=O)C(=Cc1ccc(Br)cc1)C(=O)OCC`, the growth in the test with EKVX NSCLC was 50.5%; with SN12C renal, -21% (active); in the test with UO-31 renal, -85.7% (active); in the test with TK-10 renal it was 8.18% (active); in the test on ACHN renal it was -81% (active); in the test on A498 renal, -12.6% (active). Also, the growth with CCRF-CEM leukemia is -29.1% (active); in the test with MOLT-4 leukemia, -8.75% (active); in the test on SR leukemia, -42% (active).

Regarding `COc1cc(C(=O)N2CCN(c3ccccc3OC)CC2)c(N)cc1OCCCN1CCN(c2ccccc2OC)CC1`, the growth in the test with EKVX NSCLC is 83.2%; with SN12C renal, 98.6%; with UO-31 renal, 62.4%; in the test with TK-10 renal, 113%; in the test on ACHN renal, 88.8%; in the test with A498 renal it was 117%. Further, the growth with CCRF-CEM leukemia was 4.33% (active); in the test on MOLT-4 leukemia, 53.8%; in the test on SR leukemia, 67.7%.
